# Only a selection was taken, and the strongest signals are over-represented in it overall.
# Columns and labels:
# Experiment in all cases: glycan array binding signal (z-score within array); higher = stronger binding
# Conditions in all cases: glycan notation: IUPAC condensed, linker removed
# [1] = target: Fuc(a1-2)Gal(b1-3)GalNAc(a1-3)[Fuc(a1-2)]Gal(b1-4)Glc
# Summary of the method: (§1)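 Glycan array data were curated from 3228 arrays in the Consortium for Functional Glycomics database and kept only where the protein sequence was available. Glycan names were converted to IUPAC-condensed notation, and columns mapping to the same glycan were averaged. The binding signal is a within-array Z-score, averaged across arrays of the same protein sequence at different concentrations or buffers and across linkers. Negative Z-scores can be read as non-binding.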
# [2] = target: Fuc(a1-2)Gal(b1-4)[Fuc(a1-3)]GlcNAc
# Summary of the method: as §1
# [3] = target: Fuc(a1-2)[Gal(a1-3)]Gal(b1-3)GalNAc
# Summary of the method: as §1
# [4] = target: Fuc(a1-2)[Gal(a1-3)]Gal(b1-3)GlcNAc(b1-2)Man(a1-3)[Fuc(a1-2)[Gal(a1-3)]Gal(b1-3)GlcNAc(b1-2)Man(a1-6)]Man(b1-4)GlcNAc(b1-4)GlcNAc
# Summary of the method: as §1
# [5] = target: Fuc(a1-2)[Gal(a1-3)]Gal(b1-3)GlcNAc(b1-2)Man(a1-3)[Fuc(a1-2)[Gal(a1-3)]Gal(b1-3)GlcNAc(b1-2)Man(a1-6)]Man(b1-4)GlcNAc(b1-4)[Fuc(a1-6)]GlcNAc
# Summary of the method: as §1
# [6] = target: Fuc(a1-2)[Gal(a1-3)]Gal(b1-4)GlcNAc(b1-2)Man(a1-3)[Fuc(a1-2)[Gal(a1-3)]Gal(b1-4)GlcNAc(b1-2)Man(a1-6)]Man(b1-4)GlcNAc(b1-4)GlcNAc
# Summary of the method: as §1
# [7] = target: Fuc(a1-2)[GalNAc(b1-3)]Gal
# Summary of the method: as §1
# [8] = target: Fuc(a1-3)[Gal(b1-4)]GlcNAc(b1-3)GalNAc
# Summary of the method: as §1
# [9] = target: Fuc(a1-3)[Gal(b1-4)]GlcNAc(b1-6)[Gal(b1-3)GlcNAc(b1-3)]Gal(b1-4)Glc
# Summary of the method: as §1
# Gal(a1-2)Gal = target: Gal(a1-2)Gal
# Summary of the method: as §1
# [10] = target: Gal(a1-3)Fuc(a1-2)Gal(b1-4)GlcNAc(b1-3)[Gal(a1-3)Fuc(a1-2)Gal(b1-4)GlcNAc(b1-6)]GalNAc
# Summary of the method: as §1
# [11] = target: Gal(a1-3)Gal(b1-3)GlcNAc(b1-2)Man
# Summary of the method: as §1
# Gal(a1-3)Gal(b1-4)GlcNAc = target: Gal(a1-3)Gal(b1-4)GlcNAc
# Summary of the method: as §1
# [12] = target: Gal(a1-3)Gal(b1-4)GlcNAc(b1-2)Man(a1-3)[Gal(a1-3)Gal(b1-4)GlcNAc(b1-2)Man(a1-6)]Man(b1-4)GlcNAc(b1-4)GlcNAc
# Summary of the method: as §1
# [13] = target: Gal(a1-3)Gal(b1-4)[Fuc(a1-3)]GlcNAc
# Summary of the method: as §1
# [14] = target: Gal(a1-3)[Gal(a1-4)]Gal(b1-4)GlcNAc
# Summary of the method: as §1
# [15] = target: Gal(a1-4)Gal(b1-3)GlcNAc(b1-2)Man(a1-3)[Gal(a1-4)Gal(b1-3)GlcNAc(b1-2)Man(a1-6)]Man(b1-4)GlcNAc(b1-4)GlcNAc
# Summary of the method: as §1
# [16] = target: Gal(a1-4)Gal(b1-4)GlcNAc(b1-2)Man(a1-3)[Gal(a1-4)Gal(b1-4)GlcNAc(b1-2)Man(a1-6)]Man(b1-4)GlcNAc(b1-4)GlcNAc
# Summary of the method: as §1
# Gal(a1-4)GlcNAc = target: Gal(a1-4)GlcNAc
# Summary of the method: as §1
# [17] = target: Gal(b1-3)GalNAc(a1-3)[Fuc(a1-2)]Gal(b1-4)GlcNAc
# Summary of the method: as §1
# [18] = target: Gal(b1-3)GlcNAc(a1-6)Gal(b1-4)GlcNAc
# Summary of the method: as §1
# Gal(b1-3)GlcNAc(b1-2)Man = target: Gal(b1-3)GlcNAc(b1-2)Man
# Summary of the method: as §1
# [19] = target: Gal(b1-3)GlcNAc(b1-2)[Gal(b1-3)GlcNAc(b1-6)]Man(a1-6)[Gal(b1-3)GlcNAc(b1-2)Man(a1-3)]Man(b1-4)GlcNAc(b1-4)GlcNAc
# Summary of the method: as §1
# [20] = target: Gal(b1-3)GlcNAc(b1-3)Gal(b1-4)GlcNAc
# Summary of the method: as §1
# [21] = target: Gal(b1-3)GlcNAc(b1-3)Gal(b1-4)GlcNAc(b1-6)[Gal(b1-3)GlcNAc(b1-3)]Gal(b1-4)Glc
# Summary of the method: as §1
# [22] = target: Gal(b1-3)GlcNAc(b1-3)Gal(b1-4)[Fuc(a1-3)]GlcNAc
# Summary of the method: as §1
# [23] = target: Gal(b1-4)GlcNAc(b1-2)Man(a1-3)[Gal(b1-4)GlcNAc(b1-2)Man(a1-6)][Gal(b1-4)GlcNAc(b1-4)]Man(b1-4)GlcNAc(b1-4)[Fuc(a1-6)]GlcNAc
# Summary of the method: as §1
# [24] = target: Gal(b1-4)GlcNAc(b1-2)Man(a1-3)[GlcNAc(b1-4)][Gal(b1-4)GlcNAc(b1-2)Man(a1-6)]Man(b1-4)GlcNAc(b1-4)GlcNAc
# Summary of the method: as §1
# [25] = target: Gal(b1-4)GlcNAc(b1-2)Man(a1-6)Man(b1-4)GlcNAc(b1-4)GlcNAc
# Summary of the method: as §1
# [26] = target: Gal(b1-4)GlcNAc(b1-3)Gal(b1-4)GlcNAc(b1-3)Gal(b1-4)GlcNAc(b1-3)Gal(b1-4)GlcNAc(b1-3)Gal(b1-4)GlcNAc(b1-3)Gal(b1-4)GlcNAc(b1-2)Man(a1-3)[Gal(b1-4)GlcNAc(b1-3)Gal(b1-4)GlcNAc(b1-3)Gal(b1-4)GlcNAc(b1-3)Gal(b1-4)GlcNAc(b1-3)Gal(b1-4)GlcNAc(b1-3)Gal(b1-4)GlcNAc(b1-2)Man(a1-6)]Man(b1-4)GlcNAc(b1-4)GlcNAc
# Summary of the method: as §1
# Gal3S(b1-4)Glc = target: Gal3S(b1-4)Glc
# Summary of the method: as §1
# Gal3S(b1-4)GlcNAc = target: Gal3S(b1-4)GlcNAc
# Summary of the method: as §1
# [27] = target: GalNAc(a1-3)GalNAc(b1-3)Gal(a1-4)Gal(b1-4)Glc
# Summary of the method: as §1
# GalNAc3S(b1-4)GlcNAc = target: GalNAc3S(b1-4)GlcNAc
# Summary of the method: as §1
# [28] = target: GlcNAc(a1-4)Gal(b1-4)GlcNAc
# Summary of the method: as §1
# [29] = target: GlcNAc(b1-2)[GlcNAc(b1-4)]Man(a1-3)[GlcNAc(b1-4)][GlcNAc(b1-2)[GlcNAc(b1-6)]Man(a1-6)]Man(b1-4)GlcNAc(b1-4)GlcNAc
# Summary of the method: as §1
# [30] = target: GlcNAc(b1-2)[GlcNAc(b1-4)]Man(a1-3)[GlcNAc(b1-4)][GlcNAc(b1-2)[GlcNAc(b1-6)]Man(a1-6)]Man(b1-4)GlcNAc(b1-4)[Fuc(a1-6)]GlcNAc
# Summary of the method: as §1
# [31] = target: GlcNAc(b1-3)Gal(b1-4)GlcNAc
# Summary of the method: as §1
# [32] = target: GlcNAc(b1-3)Gal(b1-4)GlcNAc(b1-3)Gal(b1-4)GlcNAc(b1-2)Man(a1-3)[GlcNAc(b1-3)Gal(b1-4)GlcNAc(b1-3)Gal(b1-4)GlcNAc(b1-2)Man(a1-6)]Man(b1-4)GlcNAc(b1-4)GlcNAc
# Summary of the method: as §1
# [33] = target: GlcNAc(b1-3)Gal(b1-4)GlcNAc(b1-3)GalNAc
# Summary of the method: as §1
# [34] = target: GlcNAc(b1-3)[GlcNAc(b1-4)][GlcNAc(b1-6)]GlcNAc
# Summary of the method: as §1
# [35] = target: GlcNAc(b1-3)[GlcNAc(b1-6)]GalNAc
# Summary of the method: as §1
# [36] = target: Neu5Ac(a2-3)Gal(b1-3)GlcNAc(b1-2)Man(a1-3)[GlcNAc(b1-4)][Neu5Ac(a2-3)Gal(b1-3)GlcNAc(b1-2)Man(a1-6)]Man(b1-4)GlcNAc(b1-4)GlcNAc
# Summary of the method: as §1
# [37] = target: Neu5Ac(a2-3)Gal(b1-4)GlcNAc(b1-2)Man
# Summary of the method: as §1
# [38] = target: Neu5Ac(a2-3)Gal(b1-4)GlcNAc(b1-2)Man(a1-3)[Neu5Ac(a2-3)Gal(b1-4)GlcNAc(b1-2)Man(a1-6)]Man(b1-4)GlcNAc(b1-4)[Fuc(a1-6)]GlcNAc
# Summary of the method: as §1
# [39] = target: Neu5Ac(a2-3)Gal(b1-4)GlcNAc(b1-3)Gal(b1-4)GlcNAc(b1-2)Man(a1-3)[Neu5Ac(a2-3)Gal(b1-4)GlcNAc(b1-3)Gal(b1-4)GlcNAc(b1-2)Man(a1-6)]Man(b1-4)GlcNAc(b1-4)GlcNAc
# Summary of the method: as §1
# [40] = target: Neu5Ac(a2-3)Gal(b1-4)GlcNAc(b1-6)[Gal(b1-3)]GalNAc
# Summary of the method: as §1
# [41] = target: Neu5Ac(a2-3)Gal(b1-4)GlcNAc(b1-6)[Neu5Ac(a2-3)Gal(b1-3)]GalNAc
# Summary of the method: as §1
# [42] = target: Neu5Ac(a2-3)Gal(b1-4)[Fuc(a1-3)]GlcNAc(b1-2)Man
# Summary of the method: as §1
# [43] = target: Neu5Ac(a2-3)GalNAc(b1-4)GlcNAc
# Summary of the method: as §1
# [44] = target: Neu5Ac(a2-6)GlcNAc(b1-4)GlcNAc(b1-4)GlcNAc
# Summary of the method: as §1
# [45] = target: Neu5Ac(a2-8)Neu5Ac(a2-8)Neu5Ac
# Summary of the method: as §1
# [46] = target: Neu5Ac9Ac(a2-3)Gal(b1-4)GlcNAc
# Summary of the method: as §1
binder,measurement,setting,value
GSL-I-B4 (Griffonia simplicifolia) (protein) NFWSDVEDSIIFQGDANTTAGTLQLCKTNQYGTPLQWSAGRALYSDPVQLWDNKTESVASFYTEFTFFLKITGNGPADGLAFFLAPPDSDVKDAGEYLGLFNKSTATQPSKNQVVAVEFDTWTNPNFPEPSYRHIGINVNSIVSVATKRWEDSDIFSGKIATARISYDGSAEILTVVLSYPDGSDYILSHSVDMRQNLPESVRVGISASTGNNQFLTVYILSWRFSSNLQSTSVKAAMEPEITRTVV,glycan array binding signal (z-score),[1],-0.132
same,glycan array binding signal (z-score),[2],-0.131
same,glycan array binding signal (z-score),[3],0.853
same,glycan array binding signal (z-score),[4],1.74
same,glycan array binding signal (z-score),[5],0.077
same,glycan array binding signal (z-score),[6],3.69
same,glycan array binding signal (z-score),[7],-0.12
same,glycan array binding signal (z-score),[8],-0.197
same,glycan array binding signal (z-score),[9],-0.155
same,glycan array binding signal (z-score),Gal(a1-2)Gal,5.94
same,glycan array binding signal (z-score),[10],1.98
same,glycan array binding signal (z-score),[11],1.88
same,glycan array binding signal (z-score),Gal(a1-3)Gal(b1-4)GlcNAc,2
same,glycan array binding signal (z-score),[12],7.78
same,glycan array binding signal (z-score),[13],6.03
same,glycan array binding signal (z-score),[14],1.71
same,glycan array binding signal (z-score),[15],5.37
same,glycan array binding signal (z-score),[16],1.52
same,glycan array binding signal (z-score),Gal(a1-4)GlcNAc,13.8
same,glycan array binding signal (z-score),[17],-0.212
same,glycan array binding signal (z-score),[18],-0.155
same,glycan array binding signal (z-score),Gal(b1-3)GlcNAc(b1-2)Man,-0.171
same,glycan array binding signal (z-score),[19],-0.138
same,glycan array binding signal (z-score),[20],-0.228
same,glycan array binding signal (z-score),[21],-0.187
same,glycan array binding signal (z-score),[22],-0.177
same,glycan array binding signal (z-score),[23],-0.172
same,glycan array binding signal (z-score),[24],-0.15
same,glycan array binding signal (z-score),[25],-0.205
same,glycan array binding signal (z-score),[26],-0.133
same,glycan array binding signal (z-score),Gal3S(b1-4)Glc,-0.151
same,glycan array binding signal (z-score),Gal3S(b1-4)GlcNAc,-0.174
same,glycan array binding signal (z-score),[27],-0.156
same,glycan array binding signal (z-score),GalNAc3S(b1-4)GlcNAc,-0.159
same,glycan array binding signal (z-score),[28],-0.12
same,glycan array binding signal (z-score),[29],-0.089
same,glycan array binding signal (z-score),[30],-0.062
same,glycan array binding signal (z-score),[31],-0.186
same,glycan array binding signal (z-score),[32],0.066
same,glycan array binding signal (z-score),[33],-0.208
same,glycan array binding signal (z-score),[34],-0.144
same,glycan array binding signal (z-score),[35],-0.161
same,glycan array binding signal (z-score),[36],-0.151
same,glycan array binding signal (z-score),[37],-0.197
same,glycan array binding signal (z-score),[38],-0.214
same,glycan array binding signal (z-score),[39],0.149
same,glycan array binding signal (z-score),[40],-0.23
same,glycan array binding signal (z-score),[41],-0.212
same,glycan array binding signal (z-score),[42],-0.187
same,glycan array binding signal (z-score),[43],-0.157
same,glycan array binding signal (z-score),[44],-0.169
same,glycan array binding signal (z-score),[45],-0.144
same,glycan array binding signal (z-score),[46],-0.134
